Measured values reported in PubChem BioAssay AID1159580 (chemical genetic matrix, 2015).
Values joined by “and” are separate entries in the source; they are usually repeats but may differ in a detail not shown here. Equal values may be shown once. The whole screen tested about 5,500 compounds, of which about 2,000 (36%) were called active. Another 18% or so got no clear call; they are omitted. Rule as the data show it: active = normalized growth mostly below about 0.91 (no sharp cut-off); inconclusive = no clear call, values can overlap the other calls; inactive = mostly above about 0.92. The list shows a part of the results.

Test: chemical genetic growth profiling, strain panel (AID 1159580);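 also: tested at 20 µM; growth read once vehicle control cultures reached saturation at 30 °C; 1 = growth at the plate median or of vehicle wells; lower values mean less growth of the strain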
Settings: S. cerevisiae deletion strains, growth OD

Measured: normalized growth

CNc1ccccc1C(=O)N1CCc2c([nH]c3ccccc23)C1=O
inactive: locus YAL021C, strain ccr4, active compounds read low 0.962 | locus YAL026C, strain drs2, active compounds read low 1 | locus YAL030W, strain snc1, active compounds read low 0.995 | locus YBL061C, strain skt5, active compounds read low 1 | locus YBR009C, strain hhf1, active compounds read low 0.981 | locus YBR021W, strain FUR4, active compounds read low 0.954 | locus YBR023C, strain chs3, active compounds read low 1 | locus YBR171W, strain sec66, active compounds read low 0.991 | locus YBR229C, strain ROT2, active compounds read low 1.01 | locus YBR231C, strain swc5, active compounds read low 0.996 | locus YBR279W, strain paf1, active compounds read low 0.992 | locus YCL011C, strain gbp2, active compounds read low 0.983 | locus YCL016C, strain dcc1, active compounds read low 0.981 | locus YCL029C, strain bik1, active compounds read low 0.996 | locus YCL069W, strain vba3, active compounds read low 0.987 | locus YCR088W, strain abp1, active compounds read low 1 | locus YDL005C, strain med2, active compounds read low 0.997 | locus YDL035C, strain GPR1, active compounds read low 0.995 | locus YDL040C, strain nat1, active compounds read low 0.99 | locus YDL074C, strain BRE1, active compounds read low 0.976 | locus YDL101C, strain DUN1, active compounds read low 1.02 | locus YDL185W, strain tfp1, active compounds read low 0.996 | locus YDL192W, strain arf1, active compounds read low 0.975 | locus YDR001C, strain nth1, active compounds read low 0.98 | locus YDR069C, strain doa4, active compounds read low 0.966 | locus YDR101C, strain arx1, active compounds read low 0.964 | locus YDR137W, strain rgp1, active compounds read low 0.991 | locus YDR159W, strain sac3, active compounds read low 1.03 | locus YDR162C, strain NBP2, active compounds read low 1.01 | locus YDR195W, strain ref2 1.01 | locus YDR297W, strain sur2, active compounds read low 1 | locus YDR318W, strain mcm21, active compounds read low 0.997 | locus YDR334W, strain swr1, active compounds read low 0.991 | locus YDR335W, strain msn5, active compounds read low 0.996 | locus YDR388W, active compounds read low 0.979 | locus YDR392W, strain spt3, active compounds read low 0.908 | locus YDR502C, strain sam2, active compounds read low 0.967 | locus YEL003W, strain gim4, active compounds read low 0.987 | locus YEL037C, strain rad23, active compounds read low 0.992 | locus YEL061C, strain CIN8 (second series), active compounds read low 0.989 | locus YEL061C, strain CIN8, active compounds read low 1.01 | locus YER015W, strain faa2, active compounds read low 0.992 | locus YER016W, strain bim1, active compounds read low 0.985 | locus YER110C, active compounds read low 0.986 | locus YER111C, strain swi4, active compounds read low 1 | locus YER155C, strain BEM2 (second series), active compounds read low 1.01 | locus YER155C, strain BEM2, active compounds read low 0.997 | locus YER167W, strain BCK2, active compounds read low 1 | locus YFR010W, strain ubp6, active compounds read low 0.965 | locus YGL078C, strain dbp3, active compounds read low 0.971 | locus YGL086W, strain mad1, active compounds read low 0.964 | locus YGL167C, strain pmr1, active compounds read low 0.98 | locus YGL173C, strain kem1, active compounds read low 0.997 | locus YGL227W, strain vid30, active compounds read low 1 | locus YGL240W, strain doc1, active compounds read low 1 | locus YGL248W, strain PDE1, active compounds read low 1.02 | locus YGL253W, strain hxk2, active compounds read low 0.989 | locus YGR078C, strain PAC10, active compounds read low 1.01 | locus YGR135W, strain pre9, active compounds read low 1 | locus YGR229C, strain SMI1, active compounds read low 1 | locus YGR252W, strain gcn5, active compounds read low 0.924 | locus YHR013C, strain ard1, active compounds read low 0.958 | locus YHR027C, strain rpn1, active compounds read low 0.991 | locus YHR030C, strain SLT2, active compounds read low 1.01 and 0.995 | locus YHR079C, strain IRE1 (second series), active compounds read low 0.981 | locus YHR079C, strain IRE1, active compounds read low 0.986 | locus YHR094C, strain hxt1, active compounds read low 0.984 | locus YHR129C, strain ARP1, active compounds read low 1.01 | locus YHR142W, strain chs7, active compounds read low 0.975 | locus YHR200W, strain rpn10, active compounds read low 0.987 | locus YIL066C, strain RNR3, active compounds read low 1.01 | locus YIL073C, strain SPO22, active compounds read low 0.957 | locus YIL125W, strain kgd1, active compounds read low 0.968 | locus YIR030C, strain dcg1, active compounds read low 0.975 | locus YJL092W, strain hpr5, active compounds read low 0.991 | locus YJL095W, strain BCK1 (second series), active compounds read low 1.01 | locus YJL095W, strain BCK1, active compounds read low 1.01 and 1.06 | locus YJL115W, strain asf1, active compounds read low 0.976 | locus YJL129C, strain trk1, active compounds read low 0.982 | locus YJL134W, strain LCB3, active compounds read low 1.01 | locus YJL154C, strain vps35, active compounds read low 0.989 | locus YJL164C, strain tpk1, active compounds read low 0.963 | locus YJL166W, strain qcr8, active compounds read low 0.992 | locus YJL168C, strain set2, active compounds read low 0.989 | locus YJL187C, strain SWE1 (second series), active compounds read low 1 | locus YJL187C, strain SWE1, active compounds read low 0.981 | locus YJR043C, strain POL32, active compounds read low 0.986 | locus YJR066W, strain TOR1, active compounds read low 0.94 | locus YJR075W, strain HOC1, active compounds read low 1 | locus YKL009W, strain mrt4, active compounds read low 0.949 | locus YKL068W, active compounds read low 1 | locus YKL085W, strain MDH1 (second series), active compounds read low 0.994 | locus YKL085W, strain MDH1, active compounds read low 0.994 | locus YKL160W, strain elf1, active compounds read low 0.973 | locus YKR001C, strain vps1, active compounds read low 0.941 | locus YKR026C, strain gcn3, active compounds read low 1.01 | locus YKR091W, strain srl3, active compounds read low 0.989 | locus YLL001W, strain dnm1, active compounds read low 0.982 | locus YLL026W, active compounds read low 1 | locus YLL041C, strain sdh2, active compounds read low 1 | locus YLR027C, strain aat2, active compounds read low 0.995 | locus YLR039C, strain RIC1, active compounds read low 0.812 | locus YLR058C, strain SHM2, active compounds read low 1.01 | locus YLR102C, strain apc9, active compounds read low 0.977 | locus YLR113W, strain HOG1, active compounds read low 1.1 | locus YLR221C, strain rsa3, active compounds read low 1.01 | locus YLR258W, strain gsy2, active compounds read low 0.993 | locus YLR262C, strain YPT6 (second series), active compounds read low 0.975 | locus YLR262C, strain YPT6, active compounds read low 0.823 | locus YLR268W, strain sec22, active compounds read low 0.954 | locus YLR320W, strain mms22, active compounds read low 1 | locus YLR330W, strain CHS5, active compounds read low 1.01 | locus YLR342W, strain FKS1 (second series), active compounds read low 0.998 | locus YLR342W, strain FKS1, active compounds read low 0.991 | locus YLR357W, strain rsc2, active compounds read low 0.973 | locus YLR370C, strain arc18, active compounds read low 0.998 | locus YLR371W, strain rom2, active compounds read low 0.986 | locus YLR384C, strain iki3, active compounds read low 1.02 | locus YLR418C, strain cdc73, active compounds read low 0.917 | locus YML016C, strain PPZ1, active compounds read low 1.02 | locus YML032C, strain rad52, active compounds read low 0.989 | locus YML120C, strain ndi1, active compounds read low 0.983 | locus YML124C, strain tub3, active compounds read low 0.985 | locus YMR058W, strain fet3, active compounds read low 0.994 | locus YMR078C, strain ctf18, active compounds read low 0.986 | locus YMR125W, strain sto1, active compounds read low 0.965 | locus YMR129W, active compounds read low 0.988 | locus YMR205C, strain PFK2, active compounds read low 0.984 | locus YMR223W, strain ubp8, active compounds read low 1 | locus YMR231W, strain pep5, active compounds read low 0.999 | locus YMR263W, strain SAP30, active compounds read low 1.01 | locus YMR307W, strain GAS1, active compounds read low 0.949 | locus YNL067W, strain RPL9B, active compounds read low 1.01 | locus YNL071W, strain lat1, active compounds read low 0.993 | locus YNL153C, strain GIM3, active compounds read low 1.01 | locus YNL183C, strain NPR1, active compounds read low 1.01 | locus YNL209W, strain ssb2, active compounds read low 0.985 | locus YNL233W, strain BNI4, active compounds read low 0.996 | locus YNL248C, strain rpa49, active compounds read low 0.986 | locus YNL250W, strain rad50, active compounds read low 1 | locus YNL271C, strain bni1, active compounds read low 0.989 | locus YNL298W, strain CLA4, active compounds read low 0.977 | locus YNL307C, strain MCK1, active compounds read low 0.985 | locus YNL322C, strain KRE1 (second series), active compounds read low 1 | locus YNL322C, strain KRE1, active compounds read low 1.01 | locus YNR049C, strain mso1, active compounds read low 0.989 | locus YNR052C, strain pop2, active compounds read low 1.02 | locus YOL006C, strain TOP1, active compounds read low 0.974 | locus YOL012C, strain htz1 0.736 | locus YOL147C, strain pex11, active compounds read low 0.979 | locus YOR001W, strain rrp6, active compounds read low 1.01 | locus YOR061W, strain CKA2, active compounds read low 1.01 | locus YOR069W, strain VPS5, active compounds read low 1.01 | locus YOR070C, strain gyp1, active compounds read low 0.985 | locus YOR080W, strain dia2, active compounds read low 1 | locus YOR083W, strain WHI5, active compounds read low 0.967 | locus YOR106W, strain vam3, active compounds read low 0.924 | locus YOR136W, strain idh2, active compounds read low 0.974 | locus YOR144C, strain elg1, active compounds read low 0.979 | locus YOR184W, strain ser1, active compounds read low 0.979 | locus YOR231W, strain MKK1, active compounds read low 1.01 | locus YOR265W, strain rbl2, active compounds read low 1 | locus YOR270C, strain vph1, active compounds read low 0.979 | locus YOR290C, strain snf2, active compounds read low 0.944 | locus YOR316C, strain cot1, active compounds read low 0.982 | locus YPL051W, strain arl3, active compounds read low 0.982 | locus YPL055C, strain LGE1, active compounds read low 0.991 | locus YPL078C, strain atp4, active compounds read low 0.973 | locus YPL106C, strain sse1, active compounds read low 0.997 | locus YPL240C, strain hsp82, active compounds read low 0.986 | locus YPL241C, strain CIN2, active compounds read low 1 | locus YPL256C, strain CLN2, active compounds read low 1 | locus YPR119W, strain clb2, active compounds read low 0.978 | locus YPR141C, strain kar3, active compounds read low 0.994 | locus YPR163C, strain tif3, active compounds read low 0.99 | locus YPR167C, strain met16, active compounds read low 0.989 | strain wtn01, active compounds read low 0.961
